From PubChem BioAssay AID1159580 (chemical genetic matrix, 2015)
Out of some 5,500 compounds screened, about 2,000 (36%) were called active. About 18% were inconclusive and are not listed. Cut-off read from the data, not from the text of the source: active = normalized growth mostly below about 0.91 (no sharp cut-off); inconclusive = no clear call, values can overlap the other calls; inactive = mostly above about 0.92. The list shows a part of the results.

Experiment: chemical genetic growth profiling, strain panel (AID 1159580);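 note: tested at 20 µM; growth read once vehicle control cultures reached saturation at 30 °C; 1 = growth at the plate median or of vehicle wells; lower values mean less growth of the strain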
Conditions: S. cerevisiae deletion strains, growth OD

Measured: normalized growth

Oc1c(Br)cc(Br)cc1C=Nc1ccc(Sc2ccccc2)nc1Sc1ccccc1
inactive: locus YAR019C, strain CDC15, active compounds read low 0.92 | locus YBL105C, strain PKC1, active compounds read low 0.945 | locus YBR135W, strain CKS1, active compounds read low 0.926 | locus YBR136W, strain MEC1, active compounds read low 0.945 | locus YBR160W, strain CDC28, active compounds read low 0.936 | locus YDL017W, strain CDC7, active compounds read low 0.948 | locus YDL028C, strain MPS1, active compounds read low 0.917 | locus YDL101C, strain DUN1, active compounds read low 0.969 | locus YDL108W, strain KIN28, active compounds read low 0.926 | locus YDL132W, strain cdc53, active compounds read low 0.931 | locus YDR052C, strain DBF4, active compounds read low 0.955 | locus YDR054C, strain cdc34, active compounds read low 0.927 | locus YDR226W, strain ADK1, active compounds read low 0.932 | locus YFL009W, strain cdc4, active compounds read low 0.927 | locus YFL029C, strain CAK1, active compounds read low 0.937 | locus YFR003C, strain YPI1, active compounds read low 0.94 | locus YFR028C, strain CDC14, active compounds read low 0.924 | locus YIL147C, strain SLN1, active compounds read low 0.931 | locus YJL128C, strain PBS2, active compounds read low 0.904 | locus YJR016C, strain ILV3, active compounds read low 0.953 | locus YKL193C, strain SDS22, active compounds read low 0.93 | locus YMR001C, strain CDC5, active compounds read low 0.922 | locus YMR277W, strain FCP1, active compounds read low 0.904 | locus YNL006W, strain LST8, active compounds read low 0.941 | locus YNL161W, strain CBK1, active compounds read low 0.945 | locus YNL207W, strain RIO2, active compounds read low 0.953 | locus YNL222W, strain SSU72, active compounds read low 0.915 | locus YOL078W, strain AVO1, active compounds read low 0.928 | locus YOR329C, strain SCD5, active compounds read low 0.951 | locus YPL209C, strain IPL1, active compounds read low 0.949 | locus YPR025C, strain CCL1, active compounds read low 0.935 | locus YPR106W, strain ISR1, active compounds read low 0.945 | locus YPR111W, strain DBF20, active compounds read low 0.915 | strain NNK1, active compounds read low 0.945 | strain TSCII, active compounds read low 0.928
active: locus YDL214C, strain PRR2, active compounds read low 0.331 | locus YDR477W, strain SNF1, active compounds read low 0.311 | locus YER123W, strain YCK3, active compounds read low 0.364 | locus YER133W, strain GLC7, active compounds read low 0.285 | locus YGR040W, strain KSS1, active compounds read low 0.351 | locus YGR052W, strain FMP48, active compounds read low 0.196 | locus YGR092W, strain DBF2, active compounds read low 0.155 | locus YHR030C, strain SLT2, active compounds read low 0.103 | locus YHR079C, strain IRE1, active compounds read low 0.151 | locus YHR082C, strain KSP1, active compounds read low 0.155 | locus YHR205W, strain SCH9, active compounds read low 0.0625 | locus YJL095W, strain BCK1, active compounds read low 0.14 | locus YJL157C, strain FAR1, active compounds read low 0.208 | locus YJR066W, strain TOR1 (second series), active compounds read low 0.591 | locus YJR066W, strain TOR1, active compounds read low 0.162 | locus YKL048C, strain ELM1, active compounds read low 0.483 | locus YKL067W, strain YNK1, active compounds read low 0.24 | locus YKL101W, strain HSL1, active compounds read low 0.353 | locus YKL203C, strain TOR2, active compounds read low 0.388 | locus YLR113W, strain HOG1, active compounds read low 0.383 | locus YLR133W, strain CKI1, active compounds read low 0.226 | locus YLR403W, strain SFP1, active compounds read low 0.134 | locus YML070W, strain DAK1, active compounds read low 0.406 | locus YMR205C, strain PFK2 (second series), active compounds read low 0.248 | locus YNL020C, strain ARK1, active compounds read low 0.174 | locus YNL183C, strain NPR1, active compounds read low 0.236 | locus YNL307C, strain MCK1 (second series), active compounds read low 0.222 | locus YOL136C, strain PFK27, active compounds read low 0.43 | locus YOR061W, strain CKA2, active compounds read low 0.142 | locus YOR119C, strain RIO1, active compounds read low 0.313 | locus YOR231W, strain MKK1, active compounds read low 0.196 | locus YPL031C, strain PHO85, active compounds read low 0.29 | locus YPL153C, strain RAD53, active compounds read low 0.249 | locus YPL204W, strain HRR25, active compounds read low 0.311 | locus YPL256C, strain CLN2, active compounds read low 0.314
